Experimental data: PubChem BioAssay (NCI)
“And” between values parts separate entries of the source, which are not always exact repeats. Equal values may be shown once. Compounds without any hit were thinned out: in the full panel of roughly 83,000, 20% have a hit.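 Growth was measured after 48 h exposure to one concentration of compound in 96-well plates. Values under 10 count as active.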

How the values were obtained:
Assay in all cases: NCI-60 one-dose screen, 48 h (100 = growth as untreated, 0 = no growth, -100 = all killed)
[1] = system: DU-145 prostate
[2] = system: K-562 leukemia
[3] = system: MALME-3M melanoma
[4] = system: MDA-MB-231 breast
[5] = system: RXF 393 renal
[6] = system: SF-268 CNS
[7] = system: SF-295 CNS
[8] = system: SF-539 CNS
[9] = system: UACC-257 melanoma; settings: 10 µM unless noted
[10] = system: M14 melanoma

Measured: growth

NC1=NC(c2ccccc2)N=C(Nc2ccccc2)N1 (stereo not drawn)
inactive: [1]; 10 µM unless noted 105% and 100% | [2]; 10 µM unless noted 53.4% and 65.1% | [3]; 10 µM unless noted 84.9% and 53.8% | [4]; 10 µM unless noted 101% and 74.6% | [5]; 10 µM unless noted 91.5% | [6]; 10 µM unless noted 49.2% and 54% | [7]; 10 µM unless noted 87.5% and 83.6% | [8]; 10 µM unless noted 84.8% and 55.2% | [9] 91.9% and 108% | [10]; 10 µM unless noted 81.9% and 75.9%

OCCSc1ccc(Cl)cc1
inactive: [1]; 10 µM unless noted 125% and 107% | [2]; 10 µM unless noted 112% and 136% | [3]; 10 µM unless noted 117% and 83.8% | [4]; 10 µM unless noted 115% and 99.5% | [5]; 10 µM unless noted 114% and 108% | [6]; 10 µM unless noted 124% and 101% | [7]; 10 µM unless noted 94.9% and 101% | [8]; 10 µM unless noted 108% and 91.7% | [9] 114% and 97.2% | [10]; 10 µM unless noted 107% and 94.2%

COC(=O)c1nc(N)nc(C(=O)OC)c1C(=O)c1cccc2ccccc12
inactive: [1]; 10 µM unless noted 121% | [2]; 10 µM unless noted 111% | [3]; 10 µM unless noted 103% | [4]; 10 µM unless noted 105% | [5]; 10 µM unless noted 105% | [6]; 10 µM unless noted 116% | [7]; 10 µM unless noted 98.7% | [8]; 10 µM unless noted 95.4% | [9] 118% | [10]; 10 µM unless noted 108%

Cc1c(Cl)cc(Cl)c(N)c1Cl
inactive: [1]; 10 µM unless noted 121% | [2]; 10 µM unless noted 106% | [3]; 10 µM unless noted 109% | [4]; 10 µM unless noted 98.9% | [5]; 10 µM unless noted 108% | [6]; 10 µM unless noted 104% | [7]; 10 µM unless noted 102% | [8]; 10 µM unless noted 96.4% | [9] 106% | [10]; 10 µM unless noted 105%

NNC(=O)Nc1ccccc1
inactive: [1]; 10 µM unless noted 106% | [2]; 10 µM unless noted 102% | [3]; 10 µM unless noted 99.6% | [4]; 10 µM unless noted 91.2% | [5]; 10 µM unless noted 108% | [6]; 10 µM unless noted 100% | [7]; 10 µM unless noted 96.3% | [8]; 10 µM unless noted 97% | [9] 108% | [10]; 10 µM unless noted 107%

COc1ccc(C(=O)C(O)c2ccc(OC)cc2)cc1 (stereo not drawn)
inactive: [1]; 10 µM unless noted 110% and 103% | [2]; 10 µM unless noted 101% and 103% | [3]; 10 µM unless noted 92.2% and 103% | [4]; 10 µM unless noted 104% and 112% | [5]; 10 µM unless noted 125% and 103% | [6]; 10 µM unless noted 103% and 101% | [7]; 10 µM unless noted 104% and 107% | [8]; 10 µM unless noted 105% and 103% | [9] 104% and 101% | [10]; 10 µM unless noted 101% and 99.9%

O=c1ccn2c(n1)OC1CC2OC1COC(c1ccccc1)(c1ccccc1)c1ccccc1 (stereo not drawn)
inactive: [1]; 10 µM 115% | [1]; 100 µM 99.1% | [2]; 10 µM 102% | [2]; 100 µM 50.4% | [3]; 10 µM 119% | [3]; 100 µM 95% | [4]; 10 µM 111% | [4]; 100 µM 82.1% | [5]; 10 µM 107% | [5]; 100 µM 75.8% | [6]; 10 µM 119% | [6]; 100 µM 76.3% | [7]; 10 µM 118% | [7]; 100 µM 67.1% | [8]; 10 µM 110% | [8]; 100 µM 48.8% | [9] 93.8% [100 µM] | [10]; 10 µM 112% | [10]; 100 µM 46.1%

CC(=O)Oc1ccc(C(c2ccc(OC(C)=O)cc2)c2ccccn2)cc1
inactive: [1]; 10 µM unless noted 96.8% and 106% | [2]; 10 µM unless noted 89.6% and 99.2% | [3]; 10 µM unless noted 100% and 107% | [4]; 10 µM unless noted 100% and 102% | [5]; 10 µM unless noted 71.9% and 16.1% | [6]; 10 µM unless noted 104% and 99.3% | [7]; 10 µM unless noted 92.1% | [8]; 10 µM unless noted 100% and 75.6% | [9] 96.1% and 88.3% | [10]; 10 µM unless noted 95.1% and 69.3%

CS/C(=C\c1ccc(C(=O)c2ccc(C)cc2)n1C)S(C)=O (stereo not drawn)
inactive: [1]; 10 µM 110% | [1]; 100 µM 88.1% | [2]; 10 µM 44.4% | [2]; 100 µM 26.3% | [3]; 10 µM 95% | [3]; 100 µM 69.3% | [4]; 10 µM 89.6% | [4]; 100 µM 85.6% | [5]; 10 µM 101% | [5]; 100 µM 73.2% | [6]; 10 µM 112% | [6]; 100 µM 93.2% | [7]; 10 µM 60.7% | [7]; 100 µM 62.2% | [8]; 10 µM 91.3% | [8]; 100 µM 80.4% | [9] 64.6% [100 µM] | [10]; 10 µM 103% | [10]; 100 µM 69%

CC(NC(=O)CCl)c1ccccc1 (stereo not drawn)
inactive: [1]; 10 µM unless noted 103% | [2]; 10 µM unless noted 109% | [3]; 10 µM unless noted 99.4% | [4]; 10 µM unless noted 111% | [5]; 10 µM unless noted 98.7% | [6]; 10 µM unless noted 98.3% | [7]; 10 µM unless noted 102% | [8]; 10 µM unless noted 104% | [9] 100% | [10]; 10 µM unless noted 93.8%
